# In all, about 1,300 compounds went through this assay and about 980 (75%) were called active. About 4% were inconclusive and are not listed. Some of the results follow.
# Molecular target: Sulfhydryl oxidase 1 (Homo sapiens) (UniProt O00391)
# Experiment: QSOX1 enzyme inhibitors, primary screen, biochemical, HyperBlu H2O2 luminescence, HTS (AID 1347420); also: values above 100% were filed as inconclusive
# Details: recombinant QSOX1, HyperBlu H2O2 luminescence; at 12.5 µM; stronger effect = higher value; active = any value above zero
# Chain of Sulfhydryl oxidase 1 (Homo sapiens) (O00391 whole entry, looked up): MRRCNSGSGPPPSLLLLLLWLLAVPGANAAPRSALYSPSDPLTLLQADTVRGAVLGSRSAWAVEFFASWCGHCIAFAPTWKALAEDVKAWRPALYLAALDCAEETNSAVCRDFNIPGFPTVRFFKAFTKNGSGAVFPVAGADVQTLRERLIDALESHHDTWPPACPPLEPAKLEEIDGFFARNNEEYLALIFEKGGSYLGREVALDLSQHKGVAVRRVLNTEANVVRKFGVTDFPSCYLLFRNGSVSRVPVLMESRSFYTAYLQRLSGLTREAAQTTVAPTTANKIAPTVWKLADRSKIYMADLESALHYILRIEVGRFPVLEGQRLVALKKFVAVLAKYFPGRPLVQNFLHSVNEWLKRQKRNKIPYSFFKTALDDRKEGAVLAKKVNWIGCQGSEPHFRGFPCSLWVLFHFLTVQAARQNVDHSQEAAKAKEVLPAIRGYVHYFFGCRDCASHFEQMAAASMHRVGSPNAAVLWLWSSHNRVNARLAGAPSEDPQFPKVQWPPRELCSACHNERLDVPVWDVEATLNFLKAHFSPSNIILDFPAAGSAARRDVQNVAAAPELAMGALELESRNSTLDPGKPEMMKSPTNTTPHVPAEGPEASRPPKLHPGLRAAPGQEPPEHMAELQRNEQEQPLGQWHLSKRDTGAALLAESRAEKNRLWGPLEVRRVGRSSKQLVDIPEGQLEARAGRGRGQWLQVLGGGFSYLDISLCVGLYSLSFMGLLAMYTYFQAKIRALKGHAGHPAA
row,SMILES,inhibition
1,Nc1ncnc2c1c(I)cn2[C@@H]1C[C@H](N)[C@@H](O)[C@H]1O,22.5% (active)
2,C=C(C)C1CC=C(C(=O)O)CC1 (stereo unspecified),-10.6% (inactive)
3,COc1ccc(CCn2nnnc2C2(c3ccc(C)cc3)CC2)cc1,14.5% (active)
4,CC(=O)/C=C1\C(=O)N(C)c2ccccc21,4.3% (active)
5,CCn1cc(C(=O)O)c(=O)c2ccc(C)nc21,10.1% (active)
6,CNC(=O)Oc1ccc2c(c1)[C@]1(C)CCN(C)[C@@H]1N2C,17.7% (active)
7,CC(N=C(NC#N)Nc1ccncc1)C(C)(C)C (stereo unspecified),-10.9% (inactive)
8,CNCC[C@H](Oc1ccc(C(F)(F)F)cc1)c1ccccc1,0.1% (active)
9,COCCCC/C(=N\OCCN)c1ccc(C(F)(F)F)cc1,9.6% (active)
10,CC(C)NCC(O)COc1ccc(COCCOC(C)C)cc1 (stereo unspecified),-12.7% (inactive)
11,COc1ccc2c(c1)CCC1C2CC[C@@]2(C)C1CC[C@@H]2NCCCCCCN1C(=O)CCC1=O (stereo partly specified),8.2% (active)
12,CC(=O)CCCCn1c(=O)c2c(ncn2C)n(C)c1=O,13.8% (active)
13,CC(C)c1cccc(C(C)C)c1N1C(=O)c2ccc(O)cc2C1=O,-98.1% (inactive)
14,NCCNC(=O)c1ncsc1-c1cccc(F)c1,-11.5% (inactive)
15,O=C(O)c1cc2cc(F)ccc2[nH]1,1% (active)
16,C[C@H]1CC2C3CCC4=CC(=O)C=C[C@]4(C)[C@@]3(Cl)[C@@H](O)C[C@]2(C)[C@@]1(O)C(=O)CO (stereo partly specified),-10.3% (inactive)
17,O=c1[nH]c(=O)n([C@H]2C[C@H](O)[C@@H](CO)O2)cc1/C=C/Br,11.6% (active)
18,CCCC[C@@]1(C2CCCC2)Cc2cc(OCC(=O)O)c(Cl)c(Cl)c2C1=O,25.1% (active)
19,COc1ccccc1CNCCCCCCNCCCCCCCCNCCCCCCCNc1ccccc1OC,0.8% (active)
20,CN1CCc2cc(Cl)c(O)cc2[C@@H](c2ccccc2)C1,35.8% (active)
21,O=C1CCC(c2ccc(-n3ccnc3)cc2)=NN1,10% (active)
22,Fc1ccc(C(c2ccc(F)cc2)N2CCN(C/C=C/c3ccccc3)CC2)cc1,5.6% (active)
23,CCCCCCCCCCCCCCC[C@H](O)[C@H](N)CO,18.5% (active)
24,CC(=O)N[C@H]1[C@H]([C@H](O)[C@H](O)CO)OC(C(=O)O)=C[C@@H]1O,18.1% (active)
25,COc1ccc(CCN(C)CCCC(C#N)(c2ccc(OC)c(OC)c2)C(C)C)cc1OC (stereo unspecified),9.1% (active)
26,CC(=O)[C@@]1(O)CC[C@H]2[C@@H]3CCC4=CC(=O)CC[C@]4(C)[C@H]3CC[C@@]21C,0.7% (active)

row,SMILES,inhibition
1,CCCn1c(=O)c(C)cn2nc(N)nc12,12.2% (active)
2,COc1cccc(C(=O)NCCN2CCN(c3ccc(Cl)cc3)CC2)c1,45.7% (active)
3,Clc1ccc2c(c1)N=C(N1CCNCC1)c1ccccc1N2,69.5% (active)
4,CC/C(=C(\c1ccccc1)c1ccc(OCCN(C)C)cc1)c1ccccc1,-2.1% (inactive)
5,CCCC(=O)NCCc1c2n(c3ccc(OC)cc13)CCCc1ccccc1-2,50.8% (active)
6,CCCCNC(=O)NS(=O)(=O)c1ccc(C)cc1,10.2% (active)
7,CN(C(=O)CCCOc1ccc2[nH]c(=O)ccc2c1)C1CCCCC1,13.1% (active)
8,O=C(O)/C=C/c1cnc[nH]1,10.6% (active)
9,Brc1ccc([C@H]2CN3CCSC3=N2)cc1,18.2% (active)
10,CC1(C)NC(=O)N(c2ccc([N+](=O)[O-])c(C(F)(F)F)c2)C1=O,-8.3% (inactive)
11,CN1CCN(C2=Nc3ccccc3Oc3ccc(Cl)cc32)CC1,-12.8% (inactive)
12,O=c1onc2cnc3ccccc3n12,6.8% (active)
13,O=C1OC(=O)C2C3CCC(O3)C12 (stereo unspecified),9.8% (active)
14,Cn1c(=O)c2c(nc(/C=C/c3cccc(Cl)c3)n2C)n(C)c1=O,8.5% (active)
15,C[C@](N)(Cc1ccc(O)cc1)C(=O)O,2.9% (active)
16,CCCCCCCCCC[Si](C)(C)CCC(=O)NC(Cc1ccc(C)cc1)c1ccccc1 (stereo unspecified),19.6% (active)
17,O=C1C(SCCO)=C(SCCO)C(=O)c2ccccc21,66.7% (active)
18,Nc1c2c(nc3ccccc13)CCCC2,20.5% (active)
19,O=C(O)CNC(=O)C(CS)Cc1ccccc1 (stereo unspecified),3.5% (active)
20,O=C(O)/C(=C/c1c(C(=O)O)[nH]c2cc(Cl)cc(Cl)c12)c1ccccc1,12.3% (active)
21,CN1CCN(CCCN2c3ccccc3Sc3ccc(C(F)(F)F)cc32)CC1,97% (active)
22,NS(=O)(=O)c1cc2c(cc1Cl)NCNS2(=O)=O,9.5% (active)
23,CN(C)C(=O)/N=N/C(=O)N(C)C,13.5% (active)
24,CN(C)[C@@H]1C(=O)C(C(N)=O)=C(O)[C@@]2(O)C(=O)C3=C(O)c4c(O)ccc(Cl)c4[C@@H](O)[C@H]3C[C@@H]12,49.5% (active)
25,CC(=O)C(C)=O,5.7% (active)
